# Source: PubChem BioAssay (NCATS)
# “And” between values parts separate entries of the source, which are not always exact repeats. Identical values can stand only once. Results filed as inconclusive are left out. Some compounds were tested as several samples or in several runs, with calls that do not always agree. The source made the active and inactive calls. Unless noted, the call rests on the fitted dose curve; in most records, active means well fitted curve in the direction sought with a large enough effect; inconclusive means small, poorly fitted or top-dose-only effect, or another doubt; inactive means no such curve, though single readings can be large; an effect the other way counts as inactive or inconclusive.
# Key:
# [1] = target: Cytochrome P450 3A4 (Homo sapiens) (UniProt P08684); assay: qHTS Assay for Inhibitors and Substrates of Cytochrome P450 3A4 (AID 884); further: nearly all actives have a fitted effect of over 50% in size; further: potency means the concentration at half of the fitted maximal effect; on activity change, negative = inhibition: series mostly up to about 57 µM; on the % scale 0 is the no-effect control and ±100 the full control effect
# In short: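 Luminescent readout of luciferin produced by CYP3A4 (20 nM) dealkylation of Luciferin-PPXE, 25 uM (its KM). NADPH-driven reaction ran 60 min at RT after 10 min compound preincubation; data scaled to 57 uM ketoconazole as 100% inhibition.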
# [2] = target: Cytochrome P450 3A4 (Homo sapiens) (UniProt P08684); assay: qHTS Assay for Activators of Cytochrome P450 3A4 (AID 885); further: nearly all actives have a fitted effect of over 65% in size; further: potency means the concentration at half of the fitted maximal effect
# In short: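 CYP3A4 activity: Luciferin-PPXE O-dealkylation, 25uM substrate, 200mM KPO4, RT throughout. Read-out is luciferase luminescence; higher values reflect activation.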
# [3] = target: Cytochrome P450 2D6 (Homo sapiens) (UniProt P10635); assay: qHTS Assay for Inhibitors and Substrates of Cytochrome P450 2D6 (AID 891); further: nearly all actives have a fitted effect of over 60% in size; further: potency means the concentration at half of the fitted maximal effect;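 on activity change, negative = inhibition: luciferin methyl ether substrate demethylated by CYP2D6 with NADPH regeneration; on the % scale 0 is the no-effect control and ±100 the full control effect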
# In short: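 Luminescent read-out of luciferin formed by 5 nM human CYP2D6 demethylating 30 uM Luciferin-ME EGE (Km level) over 60 min at room temperature after NADPH regeneration addition. Data normalized to full inhibition by 1.43 uM quinidine.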
# [4] = target: Cytochrome P450 2C19 (Homo sapiens) (UniProt P33261); assay: qHTS Assay for Inhibitors and Substrates of Cytochrome P450 2C19 (AID 899); further: nearly all actives have a fitted effect of over 60% in size; further: potency means the concentration at half of the fitted maximal effect
# In short: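 5 nM human CYP2C19 with 10uM Luciferin-H EGE (at KM) in 50mM KPO4, compound preincubated 10 min at 37C, then NADPH regeneration for 60 min at 37C. Luciferin read by luminescence after detection reagent; normalized to 57uM ketoconazole as full inhibition.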
# [5] = qHTS Assay for Identification of Small Molecule Agonists for Hypoxia Response Element Signaling Pathway (AID 914; active means well fitted activation curve with a large enough effect in the signal ratio, with a control signal flat, not every such curve was filed as active; the % refers to the signal ratio; further: % of control where 0% means no effect); settings: ME-180 (cervical carcinoma) HRE-bla reporter, beta-lactamase ratio, CoCl2, 17 h; stronger effect = higher value
# In short: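 AC50 values come from titration-series %Activity, taken as the 460/530nm ratio of CCF4 fluorescence (excitation 405nm). CellSensor HRE-bla ME-180 cells were treated 17 hours at 37 C with compound plus an EC50 level of CoCl2.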
# [6] = Confirmation and Secondary Assay for Modulators of Hemoglobin Beta Chain Splicing at IVS2 654 locus (AID 910);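 further: HeLa cells stably carrying EGFP split by mutant beta-globin IVS2-654 intron; % of control where 0% means no effect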
# In short: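 HeLa cells stably expressing EGFP interrupted by β-globin IVS2-654 intron, seeded overnight in Opti-MEM/2% FCS, then treated 2 days at 37 °C. Restored splicing read as total peak GFP intensity per well by laser scanning cytometry (488 nm excitation, 500–520 nm emission); 500 nM antisense PNA as control.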
# [7] = Confirmation and Secondary Assay for Modulators of Hemoglobin Beta Chain Splicing at IVS2 705 locus (AID 930);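 further: HeLa cells stably expressing the EGFP-705 splicing reporter; series mostly up to about 46 µM; % of control where 0% means no effect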
# In short: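 Restored EGFP fluorescence after 2-day compound exposure reports splicing correction in IVS2-705 EGFP reporter HeLa cells; positive control was 500 nM splice-blocking PNA oligo. Signal measured as well total peak GFP intensity (488 nm excitation).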
# Cytochrome P450 3A4 (Homo sapiens), sequence (P08684 whole entry, looked up): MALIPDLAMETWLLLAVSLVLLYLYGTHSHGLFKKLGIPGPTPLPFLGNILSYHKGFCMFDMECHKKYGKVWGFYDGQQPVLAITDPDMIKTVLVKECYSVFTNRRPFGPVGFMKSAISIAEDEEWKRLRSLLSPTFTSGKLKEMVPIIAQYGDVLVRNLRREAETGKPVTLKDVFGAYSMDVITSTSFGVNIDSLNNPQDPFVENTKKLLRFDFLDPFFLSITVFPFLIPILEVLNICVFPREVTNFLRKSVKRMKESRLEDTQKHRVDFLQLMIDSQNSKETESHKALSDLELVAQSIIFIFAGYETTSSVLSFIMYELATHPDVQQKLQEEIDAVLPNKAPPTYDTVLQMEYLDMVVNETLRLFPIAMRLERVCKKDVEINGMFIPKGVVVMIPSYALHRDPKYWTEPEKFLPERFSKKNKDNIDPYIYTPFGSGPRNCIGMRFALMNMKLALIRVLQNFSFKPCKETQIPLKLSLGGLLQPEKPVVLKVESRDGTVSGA
# Cytochrome P450 2C19 (Homo sapiens), sequence (P33261 whole entry, looked up): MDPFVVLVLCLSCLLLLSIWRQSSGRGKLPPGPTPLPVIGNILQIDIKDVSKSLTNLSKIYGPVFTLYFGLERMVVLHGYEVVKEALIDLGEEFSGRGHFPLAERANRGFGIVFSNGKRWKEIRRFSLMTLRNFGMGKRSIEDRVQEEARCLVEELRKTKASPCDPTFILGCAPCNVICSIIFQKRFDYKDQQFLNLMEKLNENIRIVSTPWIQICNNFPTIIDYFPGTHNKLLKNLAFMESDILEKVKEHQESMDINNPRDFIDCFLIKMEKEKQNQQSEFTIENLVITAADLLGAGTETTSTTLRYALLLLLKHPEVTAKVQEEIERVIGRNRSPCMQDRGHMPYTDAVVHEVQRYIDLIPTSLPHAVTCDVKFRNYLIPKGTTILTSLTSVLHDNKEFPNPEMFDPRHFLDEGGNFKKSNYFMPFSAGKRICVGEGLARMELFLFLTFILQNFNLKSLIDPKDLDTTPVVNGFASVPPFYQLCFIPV
# Cytochrome P450 2D6 (Homo sapiens), sequence (P10635 whole entry, looked up): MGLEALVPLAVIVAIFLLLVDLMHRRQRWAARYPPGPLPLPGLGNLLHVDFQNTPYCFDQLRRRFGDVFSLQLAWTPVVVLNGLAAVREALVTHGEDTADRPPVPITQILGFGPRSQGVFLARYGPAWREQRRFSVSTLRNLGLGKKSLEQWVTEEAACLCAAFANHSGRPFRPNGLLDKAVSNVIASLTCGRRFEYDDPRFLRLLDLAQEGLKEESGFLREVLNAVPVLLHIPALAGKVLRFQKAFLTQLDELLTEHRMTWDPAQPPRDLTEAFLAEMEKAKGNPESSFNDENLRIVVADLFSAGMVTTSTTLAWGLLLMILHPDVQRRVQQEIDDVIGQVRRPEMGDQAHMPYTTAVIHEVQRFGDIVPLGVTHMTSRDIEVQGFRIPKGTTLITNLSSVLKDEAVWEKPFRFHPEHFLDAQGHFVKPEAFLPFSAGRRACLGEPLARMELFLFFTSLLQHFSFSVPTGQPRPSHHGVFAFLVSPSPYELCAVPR
smiles,measurement,setting,value
CC(C)(C)c1ccc(OC2C(O)COC2/C=C/C#Cc2ccccc2)cc1 (stereo not given),Potency,[1],3.16 µM (active) and 3.98 µM (active)
same,"activity change, positive = activation",[2],-77.1% [at 11.4 µM] (inactive) and -67.5% [at 11.4 µM] (inactive)
same,Potency,[3],inactive
same,Potency,[4],3.16 µM (active) and inactive
CCC1=C2CC[C@H]3C(=O)N(CC)C(=O)[C@H]3[C@H]2[C@@]2(C)C(=NCCc3c[nH]c4ccccc34)OC(=O)N2C1=O,Potency,[1],3.98 µM (active)
same,Potency,[2],inactive
COc1cccc([C@H]2Oc3ccc(OC)cc3/C(=N\O[C@@H]3O[C@H](COC(C)=O)[C@H](OC(C)=O)[C@H](OC(C)=O)[C@H]3OC(C)=O)[C@@H]2O)c1,Potency,[1],3.16 µM (active)
same,"activity change, positive = activation",[2],-77% [at 11.4 µM] (inactive)
same,Potency,[3],3.16 µM (active)
C=C(C)C(O)/C=C/c1ccc(C)cc1 (stereo not given),Potency,[1],3.98 µM (active)
same,"activity change, positive = activation",[2],-72.8% [at 11.4 µM] (inactive)
same,Potency,[3],inactive
same,Potency,[4],5.01 µM (active)
CO[C@H]1COC(=O)[C@@H](Cc2ccccc2)NC(=O)[C@@H](C)COC(=O)CCC[C@@H]1C,Potency,[1],3.16 µM (active)
same,"activity change, positive = activation",[2],-63.9% [at 11.4 µM] (inactive)
same,Potency,[3],inactive
C=CCOC(=O)C(C(C)=O)C(NC(=O)OC)c1cccc(F)c1 (stereo not given),Potency,[1],0.0794 µM (active)
same,"activity change, positive = activation",[2],-72.4% [at 11.4 µM] (inactive)
same,Potency,[3],inactive
same,Potency,[4],0.1 µM (active)
C=CC[C@@H]1C=C[C@H](O/N=C(\C)CCN2CCCCc3nc(C)c(C)cc32)[C@H](CO)O1,Potency,[1],3.98 µM (active)
same,"activity change, positive = activation",[2],-81.7% [at 11.4 µM] (inactive)
same,Potency,[3],3.98 µM (active)
COc1ccc(COC(=O)N/N=C2/C[C@@H](O)[C@@H](O)[C@@H]3[C@@H]4C(=O)N(c5cccc(Oc6ccccc6)c5)C(=O)[C@H]4CC[C@H]23)cc1,Potency,[1],3.16 µM (active)
same,"activity change, positive = activation",[2],-68.2% [at 11.4 µM] (inactive)
same,activation,[5],-10.1% (inactive)
Nc1nc2c(ncn2C2OC(COC(=O)c3ccccc3)C(OC(=O)c3ccccc3)C2OC(=O)c2ccccc2)c(=O)[nH]1 (stereo not given),Potency,[1],3.98 µM (active)
same,Potency,[2],inactive
same,outcome,[6],inactive
same,outcome,[7],inactive
COc1cccc(-c2cc(=O)c3ccc(OC)cc3o2)c1,Potency,[1],7.94 µM (active)
same,Potency,[2],inactive
same,outcome,[6],inactive
same,outcome,[7],inactive
CC1(C)C(=O)C=C[C@@]2(C)C1C=C[C@@]1(C)C2CC[C@@]2(C)C(c3ccoc3)OC(=O)C3OC312 (stereo not given in full),Potency,[1],7.94 µM (active)
same,Potency,[2],inactive
same,outcome,[7],inactive
COc1ccc(O[C@H]2C=C[C@@H](c3ccccc3)O[C@@H]2CO/N=C(\C)CCN2CCCCc3nc(C)c(C)cc32)cc1,Potency,[1],3.98 µM (active)
same,"activity change, positive = activation",[2],-86.9% [at 11.4 µM] (inactive)
same,Potency,[4],2.51 µM (active)
COc1cc2c(cc1OC)-c1c(oc3cc(O)cc(O)c3c1=O)CO2,Potency,[1],10 µM (active)
same,Potency,[2],inactive
same,outcome,[6],inactive
same,outcome,[7],inactive
COc1c2c(cc3occ(-c4ccc5c(c4)OCO5)c(=O)c13)OC(C)(C)C=C2,Potency,[1],2.51 µM (active)
same,Potency,[2],inactive
same,outcome,[6],inactive
CCO[C@H](c1cc(OC)cc([N+](=O)[O-])c1OC)[C@H](C)/C=C\CC(=O)OC,Potency,[1],3.98 µM (active)
same,"activity change, positive = activation",[2],-72.1% [at 11.4 µM] (inactive)
same,Potency,[4],0.398 µM (active)
CCCNC(=O)OC[C@@H]1O[C@H](CCO/N=C\[C@@H](C)[C@H](OCc2ccccc2)C(C)C)C=C[C@@H]1Oc1ccc(OC)cc1,Potency,[1],3.98 µM (active)
same,"activity change, positive = activation",[2],-83.7% [at 11.4 µM] (inactive)
same,Potency,[4],3.16 µM (active)
C=C(C)C(O)/C=C/c1cccc(OC)c1 (stereo not given),Potency,[1],3.98 µM (active)
same,"activity change, positive = activation",[2],-69.2% [at 11.4 µM] (inactive)
same,Potency,[4],0.0126 µM (active)
CCOC(=O)OCC1OC(c2ccccc2)C=CC1Oc1ccc(F)cc1C (stereo not given),"activity change, negative = inhibition",[1],-28.9% [at 11.4 µM] (inactive)
same,Potency,[3],inactive
COc1ccc(-c2cc(=O)c3ccccc3o2)cc1,Potency,[1],2 µM (active)
same,Potency,[2],inactive
same,outcome,[6],inactive
COc1c(-c2coc3cc4c(cc3c2=O)CC(OC(C)=O)C(C)(C)O4)ccc2c1C=CC(C)(C)O2 (stereo not given),Potency,[1],inactive
same,Potency,[2],5.01 µM (active)
same,outcome,[6],inactive
same,outcome,[7],inactive
COCOc1ccc(Br)cc1C(=O)[C@H]1O[C@H]1c1cccc(OC)c1,Potency,[1],3.98 µM (active)
same,"activity change, positive = activation",[2],-113% [at 11.4 µM] (inactive)
same,Potency,[4],0.0631 µM (active)
COc1ccc(O[C@H]2C=C[C@@H](c3ccccc3)O[C@H]2CO/N=C2/[C@H]3O[C@@H]3[C@@H](O)[C@H]3[C@H]2CCn2c(=O)n(-c4ccccc4)c(=O)n23)cc1,Potency,[1],3.16 µM (active)
same,"activity change, positive = activation",[2],-86.5% [at 11.4 µM] (inactive)
same,Potency,[4],2.51 µM (active)
C=C1C2CC[C@@]3(C)C(c4ccoc4)OC(=O)C[C@@]13OC1CC(OC(C)=O)C(C)(C)C(CC(=O)OC)[C@@]12C (stereo not given in full),Potency,[1],1.26 µM (active)
same,Potency,[2],inactive
same,outcome,[6],inactive
same,outcome,[7],inactive
